# Compound activity: PubChem, several laboratories
# Only some compounds are listed: those with a hit (about 0.83% of all), similar ones and a draw of the others.
# Gli-Sufu antag: blocks Gli-Sufu signaling in a luciferase reporter | Sufu-KO-LIGHT fibroblasts, Gli luciferase reporter luminescence | inhibition, % at 5 µM | 340,000 compounds, 0.74% hits;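 active = inhibition above about 55%, limit read from the data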;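 also: 0% = DMSO-treated cells and 100% = wells with medium but no cells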
# NR5A2 inv ag: NR5A2 inverse agonism in reporter assay | O00482 | HEK293T StAR-luciferase reporter, LRH-1 transfected, 24 h | inhibition, % at 3.6 µM | 360,000 compounds, 0.13% hits | AID 602396;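 active = inhibition above the mean inhibition of all tested compounds plus 3 SD, cut at about 73% in these data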;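 also: 0% = DMSO wells and 100% = reporter-only cells lacking LRH-1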
# SRC2 inh: inhibits human steroid receptor coactivator 2; HEK293 GAL4-SRC2 luciferase reporter, luminescence; inhibition, % at 9 µM; 370,000 compounds, 0.17% hits; AID 651957;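 active = inhibition above the mean inhibition of all tested compounds plus 3 SD, set per campaign, cut at about 52% in these data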;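 also: 0% = DMSO treated cells and 100% = cells given Gossypol at 36 µM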
# NCOA1 inh: inhibits human SRC1 coactivator; Q15788; HEK293 GAL4-SRC1 luciferase reporter, luminescence; inhibition, % at 3.6 µM; 360,000 compounds, 0.12% hits;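 active = inhibition above the campaign mean plus 3 SD, with each screening campaign given its own cutoff, cut at about 60% in these data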;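 also: 0% = DMSO treated cells and 100% = gossypol at 36 µM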
# NCOA3 inh: human NCOA3 inhibition | HEK293 GAL4-SRC3 luciferase reporter, luminescence | inhibition, % at 3.6 µM | 360,000 compounds, 0.17% hits | AID 588352;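 active = inhibition above a per-campaign cutoff, the mean of all compounds plus 3 SD, cut at about 60% in these data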;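 also: 0% = DMSO-treated cells and 100% = gossypol-treated cells at 36 µM; higher means less SRC3-driven luciferase light from the GAL4 reporter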
# * hit, by the source's call; nt = no result shown.
SMILES,Gli-Sufu antag,NR5A2 inv ag,SRC2 inh,NCOA1 inh,NCOA3 inh
O=C(C(=O)N1CCOCC1)c1cn(CCCOc2ccccc2)c2ccccc12,-11,1,-15,-13,19
CCOC(=O)[C@]12Cc3cc(Cl)ccc3[C@H]1N(C1CCCCC1)C(=O)c1ccccc12,nt,85*,nt,nt,nt
Cc1cc(N2CCNC[C@@H]2C)ccc1N1CCN[C@@H](C)C1,nt,nt,1,nt,nt
Cc1ccc(-c2cc(-c3ccc(C)cc3)[n+](-c3ccc(C(=O)[O-])cc3)c(-c3ccc(C)cc3)c2)cc1,8,1,-7,-9,5
N#CCC[C@@H]1CC[C@]2(CCCN(Cc3ccncc3)C2)O1,nt,nt,6,nt,nt
COc1cc(CCN)c(OC)cc1C,nt,nt,10,nt,nt
C=C1C(O)[C@@H]2O[C@]3(CC[C@H](/C=C/C(C)[C@@H]4CC(C)=CC5(O[C@H](C[C@@](C)(O)C(=O)O)CCC5O)O4)O3)CC[C@H]2O[C@@H]1C(O)CC(C)[C@H]1OC2(CCCCO2)CCC1C (some centres undefined),93*,nt,nt,nt,nt
O=c1[nH]c(O)c(N=Nc2ccc3c(c2)OCCO3)c(=O)[nH]1,30,71,59*,67*,69*
Cn1ncnc2c(=O)n(C)c(=O)nc1-2,94*,100*,nt,88*,91*
CC(C)(C)n1nnnc1C1CN=C(c2ccccc2)c2ccccc2N1 (centres undefined),nt,nt,-16,nt,nt
CC12CCC3C(CCC4(O)CC(O)CCC34C=NO)C1(O)CCC2C1=COC(=O)C1 (centres undefined),8,99*,42,87*,89*
CC(=O)OCC12CC(OC(=O)CC(C)C)C(C)=CC1OC1C(O)C(OC(C)=O)C2(C)C12CO2 (centres undefined),90*,98*,77*,95*,95*
C[C@H]1CNCCN1c1ccc(N2CC[C@H](O)C2)c(C#N)c1,nt,nt,-6,nt,nt
c1ccc(Cc2cnc(N3CCNCC3)nc2)cc1,nt,nt,3,nt,nt
C[C@H]1[C@H](OC(=O)CCC(=O)NCc2ccc(C(=O)O)cc2)O[C@@H]2O[C@@]3(C)CC[C@H]4[C@H](C)CC[C@@H]1C24OO3,89*,89*,nt,62*,72*
C[C@H]1CN([C@@H](C)CO)C(=O)CCCn2cc(nn2)CO[C@@H]1CN(C)C(=O)Oc1cccc2ccccc12,nt,nt,-21,nt,nt
CN(C)C(=S)SSC(=S)N(C)C,68*,20,-31,-43,-1
Cc1nc2cc(-c3ccc(Cl)cc3)nn2c(C)c1CCC(=O)N1CCC2(CC1)OCCO2,15,-3,56*,-4,17
COC(=O)[C@H]1C[C@@]2(C)c3ccccc3N[C@H]2N1,nt,nt,-8,nt,nt
CCOc1ccc(-c2c(C)n(-c3ccc(OCC)cc3)c3[n+]2CCCCC3)cc1,88*,88*,33,74*,82*
CC(C)(O)/C=C/C(=O)[C@](C)(O)C1[C@H](O)C[C@@]2(C)C3CC=C4C(C[C@H](O)[C@@H](O)C4(C)C)[C@]3(C)C(=O)C[C@]12C (some centres undefined),72*,7,nt,-5,25
Cc1cc(N2CCNC[C@H]2C)ccc1N1CCN[C@H](C)C1,nt,nt,2,nt,nt
